20 molecules from publication PMC9911399, “Two distinct binding modes provide the RNA-binding protein RbFox with extraordinary sequence specificity” can be followed below.

First the molecules themselves.
B1: CAAUUGA (DNA:RNA)
RNA: GGGAGACCGGAAUUCAGAUUGUCCCAAUUGAUUAAAUCCCGUCGUAGCCACCA
DNA 1: CAATCTGAATTCCGGTCTCCC
DNA 2: TGGTGGCTACGACGGGATT
B2: GGUCCAG (DNA:RNA)
RNA: GGGAGACCGGAAUUCAGAUUGUCCGGUCCAGUUAAAUCCCGUCGUAGCCACCA
DNA 1: CAATCTGAATTCCGGTCTCCC
DNA 2: TGGTGGCTACGACGGGATT
B3: GCCCCAG (DNA:RNA)
RNA: B2 RNA with G26C, U27C
DNA 1: CAATCTGAATTCCGGTCTCCC
DNA 2: TGGTGGCTACGACGGGATT
B4: CAUGAAU (DNA:RNA)
RNA: B1 RNA with A27U, U28G, U29A, G30A, A31U
DNA 1: CAATCTGAATTCCGGTCTCCC
DNA 2: TGGTGGCTACGACGGGATT
B5: AAUACGG (DNA:RNA)
RNA: B2 RNA with G25A, G26A, C28A, A30G
DNA 1: CAATCTGAATTCCGGTCTCCC
DNA 2: TGGTGGCTACGACGGGATT
B6: CUGUACC (DNA:RNA)
RNA: B1 RNA with A26U, A27G, U29A, G30C, A31C
DNA 1: CAATCTGAATTCCGGTCTCCC
DNA 2: TGGTGGCTACGACGGGATT
B7: AGCUGAC (DNA:RNA)
RNA: B2 RNA with G25A, U27C, C28U, C29G, G31C
DNA 1: CAATCTGAATTCCGGTCTCCC
DNA 2: TGGTGGCTACGACGGGATT
B8: AUGUCCG (DNA:RNA)
RNA: B2 RNA with G25A, G26U, U27G, C28U, A30C
DNA 1: CAATCTGAATTCCGGTCTCCC
DNA 2: TGGTGGCTACGACGGGATT
B9: AUGGAGA (DNA:RNA)
RNA: B1 RNA with C25A, A26U, A27G, U28G, U29A
DNA 1: CAATCTGAATTCCGGTCTCCC
DNA 2: TGGTGGCTACGACGGGATT
B10: AUGGAUG (DNA:RNA)
RNA: B2 RNA with G25A, G26U, U27G, C28G, C29A, A30U
DNA 1: CAATCTGAATTCCGGTCTCCC
DNA 2: TGGTGGCTACGACGGGATT
B11: AUGUUUG (DNA:RNA)
RNA: B1 RNA with C25A, A26U, A27G, G30U, A31G
DNA 1: CAATCTGAATTCCGGTCTCCC
DNA 2: TGGTGGCTACGACGGGATT
B12: AUGGAUC (DNA:RNA)
RNA: GGGAGACCGGAAUUCAGAUUGUCCAUGGAUCUUAAAUCCCGUCGUAGCCACCA
DNA 1: CAATCTGAATTCCGGTCTCCC
DNA 2: TGGTGGCTACGACGGGATT
B13: CCAUGUA (DNA:RNA)
RNA: B1 RNA with A26C, U29G, G30U
DNA 1: CAATCTGAATTCCGGTCTCCC
DNA 2: TGGTGGCTACGACGGGATT
B14: AUGUGUA (DNA:RNA)
RNA: B12 RNA with G28U, A29G, C31A
DNA 1: CAATCTGAATTCCGGTCTCCC
DNA 2: TGGTGGCTACGACGGGATT
B15: AUGUUGU (DNA:RNA)
RNA: B12 RNA with G28U, A29U, U30G, C31U
DNA 1: CAATCTGAATTCCGGTCTCCC
DNA 2: TGGTGGCTACGACGGGATT
B16: GUCCAUG (DNA:RNA)
RNA: B12 RNA with A25G, G27C, G28C, C31G
DNA 1: CAATCTGAATTCCGGTCTCCC
DNA 2: TGGTGGCTACGACGGGATT
B17: ACCAUGU (DNA:RNA)
RNA: B1 RNA with C25A, A26C, A27C, U28A, A31U
DNA 1: CAATCTGAATTCCGGTCTCCC
DNA 2: TGGTGGCTACGACGGGATT
B18: AUGUAUA (DNA:RNA)
RNA: B12 RNA with G28U, C31A
DNA 1: CAATCTGAATTCCGGTCTCCC
DNA 2: TGGTGGCTACGACGGGATT
B19: AUGUUCG (DNA:RNA)
RNA: B12 RNA with G28U, A29U, U30C, C31G
DNA 1: CAATCTGAATTCCGGTCTCCC
DNA 2: TGGTGGCTACGACGGGATT
B20: ACUUAUG (DNA:RNA)
RNA: B12 RNA with U26C, G27U, G28U, C31G
DNA 1: CAATCTGAATTCCGGTCTCCC
DNA 2: TGGTGGCTACGACGGGATT

Numbering of substitutions follows the chain as printed; changes in the protein carry UniProt numbers. Over roughly 16,000 sequences, “ka relative to ugcaugu” has its median near 0.096; the highest 2% begin near 0.35. The sample holds the highest values, similar sequences and a random draw of the others, so the mix is not that of the screen.

The test concerns the target T1, RBFOX1 RRM RbFoxmut (Fox-RRM*) (Homo sapiens, UniProt Q9NWB1 109-208, R118D;E147R;N151S;E152T).
T1 sequence: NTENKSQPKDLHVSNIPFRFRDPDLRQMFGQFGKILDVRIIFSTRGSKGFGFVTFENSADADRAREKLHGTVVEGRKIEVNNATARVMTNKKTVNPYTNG
Kind of test: EMSA; HiTS-Eq, 1 nM pool, 10 min; buffer printed only for the single-RNA assays: 10 mM Tris pH 7.5, 150 mM NaCl, 3.4 mM EDTA, 0.001% NP-40, 30 C. To be noted: tags: His6 N-terminal (pET28a); label: 5' 32P. Put shortly: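 These values rest on relative association constants, computed from read-count changes of each RNA species versus the control reaction and normalised to the cognate motif. Reads came from free RNA recovered by 8% native PAGE after purified RbFox RRM (wild type or mutant) at increasing concentrations was equilibrated for 10 min in 50 µL with 1 nM of a 5′-radiolabelled pool with 7 randomized nucleotides and DNA-annealed flanks.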
On the technique in general: A gel shift assay detects complexes by their altered migration in electrophoresis.
For B1, the binding signal was 0.0875 KA relative to UGCAUGU.
On to B2, for which the binding signal was 0.0861 KA relative to UGCAUGU.
The result for B3 reads 0.117 KA relative to UGCAUGU.
The result for B4 reads 0.114 KA relative to UGCAUGU; that for B5, 0.0866 KA relative to UGCAUGU.
The result for B6 reads 0.137 KA relative to UGCAUGU; that for B7, 0.109 KA relative to UGCAUGU.
In the case of B8, the binding signal was 0.14 KA relative to UGCAUGU.
The result for B9 reads 0.139 KA relative to UGCAUGU; that for B10, 0.64 KA relative to UGCAUGU.
Regarding B11, the binding signal is 0.626 KA relative to UGCAUGU.
The result for B12 reads 0.298 KA relative to UGCAUGU; that for B13, 0.2 KA relative to UGCAUGU.
The result for B14 reads 0.364 KA relative to UGCAUGU.
The result for B15 reads 0.245 KA relative to UGCAUGU.
For the molecule B16, the binding signal is 0.151 KA relative to UGCAUGU.
As to B17, the binding signal was 0.102 KA relative to UGCAUGU.
For B18, the binding signal was 0.23 KA relative to UGCAUGU.
For B19, the binding signal is 0.412 KA relative to UGCAUGU.
The result for B20 reads 0.125 KA relative to UGCAUGU.
